From PubChem BioAssay
NPSR antagonist: antagonists of human neuropeptide S receptor cAMP signaling. Q6W5P4. CHO-NPSR cells, cAMP TR-FRET, antagonist mode. Potency, µM (titrated, usually from 38.3 µM), for inactives: top-dose activity change, negative = inhibition, hits mostly inhibitors. 1% of 220,000 active. AID 1461; further: nearly all actives have a fitted effect of over 50% in size
Target sequence (Q6W5P4 whole entry, looked up): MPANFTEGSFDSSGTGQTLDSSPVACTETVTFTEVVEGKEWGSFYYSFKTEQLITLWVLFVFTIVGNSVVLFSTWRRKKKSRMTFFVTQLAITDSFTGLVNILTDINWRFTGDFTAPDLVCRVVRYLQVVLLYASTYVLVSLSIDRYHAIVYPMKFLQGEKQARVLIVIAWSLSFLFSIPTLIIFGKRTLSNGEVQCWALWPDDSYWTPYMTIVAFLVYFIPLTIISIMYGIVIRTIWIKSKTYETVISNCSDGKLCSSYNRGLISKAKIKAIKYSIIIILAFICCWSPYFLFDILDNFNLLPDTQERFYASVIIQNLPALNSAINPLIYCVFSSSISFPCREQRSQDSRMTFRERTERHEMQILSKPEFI
KinaseGlo FLuc: blocks Kinase-Glo luciferase, a counter-screen artifact | Q27757 | Potency, µM (titrated, usually from 38.3 µM), without a hit: top-dose activity change, negative = inhibition, actives largely listed as inhibitors | 0.28% of 200,000 active | Kinase-Glo luciferase, ATP luminescence, 8 min | AID 1379; further: nearly all actives have a fitted effect of over 60% in size
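Luminescence was the read-out, taken after 8-minute incubation at ambient temperature. Luciferase turned over luciferin with 10 uM ATP in imidazole pH 7.2 buffer containing KCl, MgCl2, Tween 20 and BSA.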
IMPase Li cell: IMPase inhibition in cells with lithium potentiation | Potency, µM (doses to about 59.4 µM), without a hit: at the highest dose activity, negative = IMPase inhibition, usual class: inhibitors | 0.35% of 210,000 active | CHO-M1 cells, IP1 TR-FRET (IP-One), carbachol + lithium;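 further: IP1 builds up when IMPase is blocked and the TR-FRET signal falls; plate controls were basal vehicle for no effect and high inhibitor control for full effect; nearly all actives have a fitted effect of over 50% in size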
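Lithium-sensitised IP1 accumulation assay; M1-expressing CHO cells treated 30 min at 37C with compound. Competitive antibody detection by time-resolved FRET followed a 10 min room-temperature lysis step.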
ERK EGF block: inhibitors of EGF-stimulated ERK signaling pathway; HEK293-V1b, EGF-stimulated phospho-ERK AlphaScreen; Potency, µM (series often up to 11.5 µM), for inactives: top-dose activity change, negative = inhibition, hits mostly inhibitors; 0.41% of 130,000 active;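 further: plate controls were stimulated vehicle wells for no effect and unstimulated vehicle basal for full effect; nearly all actives have a fitted effect of over 55% in size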
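Readout: AlphaScreen signal for phosphorylated ERK in lysed HEK293 cells stably expressing V1b. Stimulus 25 nM EGF, 5 min, following 30 min compound exposure. Data scaled to DMSO basal and full EGF activation.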
Starred values were filed as active, the others as inactive; ? = inconclusive; · = not tested or not shown; [ ] = another dose, or the depositor's remark. Rows were chosen to be rich in hits. Some 1.1% of all compounds tested hit in one or more screens of this group. The call rests on the fitted dose curve; in most records, active means well fitted curve in the direction sought with a large enough effect; inconclusive means small, poorly fitted or top-dose-only effect, or another doubt; inactive means no such curve, though single readings can be large; an effect the other way counts as inactive or inconclusive. Unless noted, on the % scale 0 is the no-effect control and ±100 the full control effect; potency means the concentration at half of the fitted maximal effect.

SMILES	NPSR antagonist	KinaseGlo FLuc	IMPase Li cell	ERK EGF block
COc1ccccc1Cn1c(=O)c2ccccc2n2c(SCC(=O)N3CCCCC3)nnc12	-11%	-1%	10µM*	6%
O=Nc1c(O)[nH]c2ccccc12.[Cu].[O-]/N=C1/C(=[OH+])Nc2ccccc21	·	0%[7.66 µM]	-10%	·
O=C(Oc1ccccc1)N1CCC2(CC1)CCN(c1cccc(-c3ccccc3)c1)CC2	·	-4%	22%	-3%
Cc1onc(-c2c(Cl)cccc2Cl)c1C(=O)NN1CCCCCC1	-6%	·	·	13%[57.5 µM]
N[C@](CC1c2ccccc2Oc2ccccc21)(C(=O)O)[C@@H]1C[C@@H]1C(=O)O	·	2%	12%	5%
CCOC(=O)c1cnc(-n2nc(C)cc2C)nc1Nc1ccc(O)cc1	?	·	·	7%[57.5 µM]
Nc1cc(N2CCCCC2)nc(N)[n+]1OS(=O)(=O)[O-]	·	·	16%	·
O=C1C=C(Nc2ccccc2)c2ccccc2C1=O	10µM*	-13%	24%	-3%
O=C(/C=C/c1ccccc1Cl)c1ccc(O)cc1	7%	·	·	2%[57.5 µM]
O=C(NCc1ccco1)c1ccc2c(=O)n(-c3ccccc3)c(=S)[nH]c2c1	1%[46.1 µM]	-2%	13µM*	·
CC1(C(=O)O)NCCc2cc(O)c(O)cc21 (centres undefined)	·	·	9%	·
CC1CC1C(=O)OCC(=O)Nc1ccc(N=Nc2ccccc2)cc1 (centres undefined)	-3%	4%	1%	20µM*
c1ccc2c(CN3CCN(Cc4c[nH]c5ccccc45)CC3)c[nH]c2c1	·	-3%[7.66 µM]	-2%	·
Cn1c(NC(=O)c2ccc(F)cc2)c(-c2ccccn2)c(=O)c2ccccc21	?	·	·	-9%[57.5 µM]
O=[N+]([O-])c1c(Nc2ccccn2)cc(Cl)c2nonc12	10µM*	·	·	14µM*
Cc1cccc(Nc2ncnc3ccc(Br)cc23)c1	-28%	1%	7%	1.8µM*
O=C(N=Nc1c(O)[nH]c2ccccc12)c1ccc(CN2CCOCC2)cc1	-27%	8%	13%	-3%
COC(=O)CNC(=O)[C@@]1(C)C=C[C@@H](Cc2ccccc2)N1C(C)=O	·	-24%	3%	13%
Cc1oc(-c2ccc3c(c2)OCCO3)cc1C(=O)O	?	13µM*	-10%[38.3 µM]	·
Cc1ccccc1NC(=O)C(=Cc1ccc(C(=O)O)cc1)C(=O)Nc1ccccc1C	4µM*	4%	1%	-9%
O=C1c2cccc3c([N+](=O)[O-])ccc(c23)C(=O)N1c1ccccn1	?	-6%	41%[38.3 µM]	·
O=C(c1ccccc1)c1coc2c1C(=O)c1ccccc1C2=O	?	-2%	17%	?
CCn1cc(C(=O)NCC2CCCO2)c(=O)c2cc(S(=O)(=O)N3CCCCCC3)ccc21 (centres undefined)	3.2µM*	-1%	10%[38.3 µM]	·
O=C1C(c2c(O)[nH]c3ccccc23)=Nc2ccccc21	-15%	·	-5%	?
CCCSc1nc(SCC(=O)NCc2ccccc2)c2c3c(sc2n1)COC(C)(C)C3	-7%[46.1 µM]	-2%	10µM*	·
SMILES	NPSR antagonist	KinaseGlo FLuc	IMPase Li cell	ERK EGF block
CCCn1c(NC(=O)c2ccc(Br)cc2)nc2ccccc21	?	-5%	28µM*	·
Cc1cc(N)c2ccccc2[n+]1CCCCCCCCCCCCCC[n+]1c(C)cc(N)c2ccccc21	16µM*	-6%	35%	28µM*
COC(=O)c1sc(NC(=O)c2ccco2)nc1C	-16%[46.1 µM]	?	10µM*	·
N=c1c2c(ncn1CCCO)Oc1c(ccc3ccccc13)C2c1ccccc1 (centres undefined)	-45%	·	·	-11%[57.5 µM]
COCC(=O)N1CCC2(CCCN(Cc3nccs3)C2)CC1	·	-5%	16%	6%
Nc1c(C(=O)C2CC2)sc2nc(-c3ccccc3)cc(C(F)(F)F)c12	24%[46.1 µM]	-2%	13µM*	11%
N/C(=N\OC(=O)/C=C/c1ccccc1)c1ccccn1	-1%	11µM*	3%	-9%
COc1ccc(C(=O)Nn2c(SCC(=O)c3ccc(Cl)cc3)nc3ccccc3c2=O)cc1	?	-21%	-29%[38.3 µM]	·
CCCCC(=O)OC1CCC2C3CCc4cc(O)ccc4C3CC[C@]12C (some centres undefined)	·	-7%	18%	3%
COC(=O)c1c(Cl)c2n3ccccc3c(C)c(-c3ccccc3)c-2c1C(=O)OC	6%	-10%	10µM*	?
[O-][N+](CCO)(CCO)c1ncnc2nc[nH]c12	·	-6%[7.66 µM]	-2%	·
COC(=O)CNC(=O)C(NC(=O)OCc1ccccc1)C(C)C (centres undefined)	-2%	-3%	12%	0%
COC1=C(Nc2ccccc2OC)C(=O)c2ccccc2C1=O	-26%	·	·	14µM*
COc1ccc(-c2[nH]nc3c2C(c2ccc(OC(=O)N4CCOCC4)cc2)C(C#N)=C(N)O3)cc1 (centres undefined)	13µM*	-4%	7%[38.3 µM]	8%[57.5 µM]
Cc1ccc(NS(=O)(=O)c2cccc(C(=O)NCC3(N(C)C)CCCCC3)c2)cc1	10µM*	3%	1%	1%
COc1ccccc1-c1c(C)nn2c(N3CCN(c4ccccc4OC)CC3)cc(C)nc12	?	0%	-1%[38.3 µM]	·
CCC(=O)N1CCN(c2ccc(NC(=O)c3ccc([N+](=O)[O-])o3)cc2Cl)CC1	5µM*	-1%	29%	6%
Cc1cc(C)nc(NC(N)=NCCc2c[nH]c3ccccc23)n1	29%	-3%	21%	-6%
N#[N+]c1ccc(Nc2ccccc2)cc1	·	-5%[7.66 µM]	1%	·
COc1ccc(CCn2c(SCC(=O)Nc3cc(C)on3)nc3ccccc3c2=O)cc1OC	-1%[46.1 µM]	-5%	-8%[38.3 µM]	·
Cc1cc(NC(=O)CSc2ccccc2)no1	-2%[46.1 µM]	-3%	-2%[38.3 µM]	·
CC1O[C@@H](O[C@@H]2C(O)C[C@H](O[C@@H]3C(O)C[C@@H](OC4CC[C@@]5(C)C6CC(O)[C@@]7(C)C(C8=CC(=O)OC8)CC[C@@]7(O)C6CC[C@@H]5C4)OC3C)OC2C)CC(O)[C@H]1O (some centres undefined)	·	-1%	3%	27%
CC1=C(/C=C/C(C)=C/C=C/C(C)=C\CO)C(C)(C)CCC1	·	·	5%	·
COc1ccc(C2C3(C#N)C(N)=NC(OC)(OC)C23C#N)cc1 (centres undefined)	5%	-2%	-11%	25µM*
CCN(CC)CCCC(C)n1c(-c2ccccc2)nc2c(NCCOC)nc(C)nc21 (centres undefined)	·	-1%	11%	-7%
CN=c1scc(-c2ccccc2F)n1/N=C/c1ccc(O)c(O)c1O	-28%	11µM*	25%	28µM*
COCCCN1C(=O)CS/C1=N\S(=O)(=O)c1ccccc1	45%	·	·	-3%[57.5 µM]
Nc1nc(Nc2ccccc2)nc2ccccc12	22%[46.1 µM]	11µM*	-9%[38.3 µM]	·
